Screens: PubChem BioAssay, National Center for Advancing Translational Sciences (NCATS)
Most compounds without a hit are left out; they make up all but 19% or so of the library.
DT40 TDP1 CPT – qHTS for Inhibitors of human tyrosyl-DNA phosphodiesterase 1 (TDP1): qHTS in cells in presence of CPT. chicken DT40 Tdp1-/-;hTDP1 cells + 20 nM CPT, ATP luminescence, 48 h. Potency, µM (series often up to 46.2 µM), for the others: top-dose activity change, negative = growth inhibition, most hits filed as inhibitors. 420,000 compounds, 12% hits; also: potency is read from the fitted curve at half-maximal effect; nearly all actives have a fitted effect of over 55% in size
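Cell growth measured by CellTiter-Glo luminescence after a minimum 48 h, 37 C compound exposure with 20 nM CPT in Tdp1-knockout DT40 cells stably expressing hTDP1, seeded 400/well; qHTS titration format.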
IL1B secr inh – qHTS for Inhibitors of Inflammasome Signaling: IL-1-beta AlphaLISA Primary Screen; 360,000 compounds, 4.7% hits; activity change, % at 57.5 µM; THP-1 LPS/ATP IL-1B secretion, AlphaLISA, 16 h; active compounds read low; in the data active = activity change below about -50%; inconclusive = mostly about -30% to -49%
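THP-1 cells pretreated 1 hr with compounds (up to 57.5 uM final), then stimulated with LPS (250 ng/mL final) plus ATP (1.25 mM final); secreted IL-1B measured by AlphaLISA after 16 hr, decreased signal indicating inhibition.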
HT1080 IDH1KD tx – qHTS for induction of synthetic lethality in tumor cells producing 2HG: qHTS for the HT-1080-IDH1KD cell line | HT-1080 IDH1 knockdown viability, ATP luminescence, 48 h | Potency, µM (highest dose often 46.1 µM), without a hit: top-dose activity, negative = toxicity, actives largely listed as cytotoxic | 360,000 compounds, 2% hits;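 also: potency is read from the fitted curve at half-maximal effect; 0% = DMSO wells and -100% = cell-free medium wells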
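Cytotoxicity counter-line: IDH1KD HT-1080, 48 h, CellTiter-Glo. Curves classed by r2, magnitude and activity.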
TDP1 cell noCPT – qHTS for Inhibitors of human tyrosyl-DNA phosphodiesterase 1 (TDP1): qHTS in cells in absence of CPT. Potency, µM (titrated, usually from 46.2 µM), for the others: at the highest dose activity change, negative = growth inhibition, usual class: inhibitors. DT40 Tdp1-/- hTDP1 cells, no CPT, ATP luminescence, 48 h. 420,000 compounds, 15% hits; also: potency is read from the fitted curve at half-maximal effect; nearly all actives have a fitted effect of over 55% in size
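No-CPT arm: Tdp1-/-;hTDP1 DT40 cells (400/well) plus compounds, incubated ≥48 hr at 37 °C. Readout CellTiter-Glo luminescence.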
HT1080-NT tox – qHTS for induction of synthetic lethality in tumor cells producing 2HG: qHTS for the HT-1080-NT fibrosarcoma cell line | HT-1080-NT fibrosarcoma viability, CellTiter-Glo ATP luminescence, 48 h | Potency, µM (highest dose often 46.1 µM), for inactives: top-dose activity, negative = less viability, usual class: cytotoxic | 360,000 compounds, 1.6% hits;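 also: NT is the 2HG producing partner of a matched IDH1 knockdown line; potency is read from the fitted curve at half-maximal effect; 0% = DMSO-treated cells and -100% = media-only wells without cells; nearly all actives have a fitted effect of over 55% in size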
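Viability by CellTiter-Glo luminescence after 48 h compound exposure at 37C of HT-1080-NT cells (750/well, RPMI, 5% FBS). % activity scaled between DMSO wells and medium-only wells, then curve-fitted and categorized by curve class.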
Active calls of the source: *; ? = inconclusive; · = no result given; ! = not active in a repeat; [ ] = another dose, or the depositor's remark. Unless noted, calls follow the shape of the dose curve; as a rule, active = well fitted curve in the direction sought with a large enough effect; inconclusive = small, poorly fitted or top-dose-only effect, or another doubt; inactive = no such curve, though single readings can be large; an effect the other way counts as inactive or inconclusive. Unless noted, % is scaled to controls: 0 for no effect and ±100 for the full control effect.

SMILES	DT40 TDP1 CPT	IL1B secr inh	HT1080 IDH1KD tx	TDP1 cell noCPT	HT1080-NT tox
O=C1Nc2ccccc2/C1=C/c1ccccc1F	?	-30	-28%	23µM*	?
CCc1sc(C(=O)N2CCc3cc(OC)c(OC)cc3C2CC(=O)O)cc1C (stereo not drawn)	14%	5	11%	6%	4%
Cc1[nH]nc2c1C(c1cccs1)C1=C(CC(C)(C)CC1=O)N2 (stereo not drawn)	8%	44	8%	-13%	16%
CC(=O)Nc1ccc(S(=O)(=O)NC(C)C(=O)NCC(c2ccco2)N(C)C)cc1 (stereo not drawn)	4%	-3	2%	7%	5%
Cc1ccc(/C=N/NC(=O)c2c(C)nc3ccc(Br)cn23)cc1	0.73µM*	71	0.58µM*	0.58µM*	1.3µM*
COc1ccc(-c2cc(C(F)(F)F)nc(N3CCCCCC3)n2)cc1	-10%	24	10%	-20%	8%
COc1cccc(C(=O)Nc2cccc(OCC(=O)c3ccccc3)c2)c1	23µM*	-1	-20%	?	0%
Cc1cccc(Nc2nn3c(=O)c4cc5c(cc4nc3s2)OCO5)c1	0%	·	·	2%	·
Cc1csc(NC(=O)c2nc(-c3ccccc3)n(-c3ccccc3)n2)n1	?	?	14%	?	4%
CC(=O)NCCC(=O)N(C)CC1CCN(CCc2cccc(C(F)(F)F)c2)CC1	?	-1	2%	?	12%
Cn1cc(S(=O)(=O)NCc2ccc(Cl)cc2)c(=O)n(C)c1=O	-12%	-2	13%	-19%	24%
Fc1cccc(CSc2ccc(-c3ccc4c(c3)OCO4)nn2)c1	0%	-2	?	-5%	-28%
CCCCOc1ccc(Cl)cc1CSc1nnc(C)n1N	-29%	15	-16%	-5%	-11%
CC(NC(=O)C1CCN(CCOc2ccc(Cl)cc2)CC1)c1cccc2ccccc12 (stereo not drawn)	16µM*	?	?	?	?
CCCn1c(C2CC(=O)N(c3ccc(C)cc3)C2)nc2ccccc21 (stereo not drawn)	-20%	2	6%	0%	6%
O=C(COC(=O)c1ccc(OC(F)(F)F)cc1)Nc1ncccn1	21µM*	4	0%	17%	-4%
CCOc1ccc(-c2csc(/C(C#N)=C/c3ccc(Br)cc3)n2)cc1	-9%	·	·	-17%	·
Cc1cccc(-c2nnc3sc(-c4ccccc4C)nn23)c1	?	-4	?	15µM*	?
COc1ccc(NC(=O)c2cccc(NC(=O)C(C)C)c2)c([N+](=O)[O-])c1	?	1	-4%	16µM*	4%
CN1C(=O)C(C)(C)c2cc(S(=O)(=O)N3CCN(c4ccccc4)CC3)ccc21	?	13	8%	?	15%
Cc1cccnc1C(c1ccc(F)cc1)N(C)C(=O)C1CCN(CCOc2ccc(Cl)cc2Cl)CC1 (stereo not drawn)	26µM*	-56*	-29%	21µM*	?
O=C(NNC(=S)NC(=O)c1ccc(Br)cc1)c1ccc([N+](=O)[O-])cc1	?	11	3%	23µM*	-9%
COCCCN(C(=S)Nc1c(C)cc(C)cc1C)C(C)c1ccccn1 (stereo not drawn)	?	1	11%	21µM*	21%
CCCN(CCC)S(=O)(=O)c1cccc(-c2csc(C)n2)c1	?	-55*	1%	18µM*	-1%
CNC(=S)N1N=C(c2ccc(Br)cc2)CC1c1ccc(OC)cc1 (stereo not drawn)	?	-11	-1%	9.2µM*	7%
SMILES	DT40 TDP1 CPT	IL1B secr inh	HT1080 IDH1KD tx	TDP1 cell noCPT	HT1080-NT tox
C#CCOCCOCCOCCNc1nc(N2CCOCC2)nc(N2CCN(C(=O)CCCCCCCCCCNC(=O)[C@@H](CCC(=O)O)n3cc(CCCCCN)nn3)CC2)n1	2%	13	16%	13%	8%
COc1cc(/C=N/Nc2nc(N3CCCC3)nc(N3CCCC3)n2)ccc1OCc1ccccc1F	16µM*	-13	8%	21µM*	12%
CCc1c(C)sc2nc(SCC(=O)Nc3cc(C)on3)n(CCOC)c(=O)c12	?	-5	12%	1.2µM*	10%
Cc1ccc(Cc2c(-c3ccc(C#N)cc3)nc3c4ccccc4ccn23)cc1	?	3	7%	?	-1%
OCCN1CCN(c2ncnc3ccc(Br)cc23)CC1	-89%	-24	-13%	4.1µM*	0%
Cc1oc(-c2ccccc2NS(C)(=O)=O)nc1CN(C)Cc1ccc(Cl)cc1	-5%[9.04 µM]	·	·	21µM*	·
Cc1ccc(-n2nc(C(=O)N(C)c3ccc(C)c(C)c3)c3c4ccccc4n(C)c3c2=O)cc1	16µM*	·	·	13µM*	·
Cn1c(N)c(C(=O)CCl)c(=O)n(Cc2ccccc2)c1=O	2.3µM*	-97*	6%	5.8µM*	-2%
Cc1cccc(N(C)S(=O)(=O)c2ccc(-c3cnc(C4CC4)o3)cc2)c1	0.029µM*	112	?	0.037µM*	0.052µM*
Cc1ccccc1-n1c(SCC(=O)Nc2ccc(Cl)cc2Cl)nc(O)cc1=O	5%	·	·	-5%	·
O=C(NC(Nc1cc(C(F)(F)F)ccc1Cl)C(=O)c1ccccc1)c1ccccc1 (stereo not drawn)	?	-4	-22%	21µM*	-27%
NNC(=O)COc1ccc2oc3c(c2c1)CCCC3	-3%	2	-5%	-4%	-6%
O=C(COc1ccc2oc3c(c2c1)CCCC3)Nc1cccc(Br)c1	?	·	·	21µM*	·
O=C(O)c1c2ccccc2cc2ccccc12	5%	·	·	-6%	·
